CF NFkB inh – blocks PAF-induced NF-kB reporter in cystic fibrosis cells; inhibition, % at 5 µM; 0.86% of 360,000 active; AID 588850; KKLEB NF-kB-GFP reporter, GFP fluorescence overnight;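 active = at least 50% inhibition at 5 µM, scaled per plate between neutral and stimulator controls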;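 also: PAF is a Pseudomonas aeruginosa culture filtrate used as stimulus; plate controls were PAF-stimulated DMSO wells for no effect and unstimulated DMSO wells for full effect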
KKLEB tox – CF airway cell cytotoxicity counter-screen. activity change (cytotoxicity), % at 5 µM. KKLEB CF airway cells viability, ATPlite luminescence, overnight; active compounds read low; cells stimulated with P. aeruginosa culture filtrate. 0.36% of 360,000 active. AID 602141;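 active = corrected activity change at or below -50% at 5 µM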
Peg3 promoter – Peg3 promoter activity inhibition; HeLa PEG-Prom luciferase reporter, luminescence, overnight; 1.7% of 360,000 active; inhibition, % at 20 µM;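 active = inhibition of at least 50% at 20 µM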
TROY signal inh – TROY signaling inhibition | Q293 LMP1-TROYcd NF-kB luciferase reporter, 4 h | inhibition, % at 10 µM | 0.98% of 360,000 active;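 active = compounds whose plate-normalised and pattern-corrected inhibition of the luciferase reporter signal at the single screening dose is 50% or more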
HIF-2a inh – inhibitors of HIF-2a; inhibition, % at 18.8 µM; 0.72% of 360,000 active; 786-0 RCC cells HIF-2a reporter, luciferase luminescence, overnight;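 active = inhibition of the luminescence signal of 40% or more relative to plate controls, in a single-dose primary screen at 18.75 µM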
TWEAK-Fn14 inh – blocks TWEAK-Fn14 interaction in a reporter cell assay | TWEAK-stimulated Fn14 reporter cells, luciferase luminescence, 8 h | inhibition, % at 10 µM | 2% of 360,000 active; in the data active = inhibition above about 50%
Active calls of the source: *. Most compounds without a hit are left out; they make up all but 3.9% or so of the library.

What do the screens show for `COc1ccc(N2CCN(C(C)C(=O)Nc3nnc(C)s3)CC2)cc1` (configuration not stated)?
CF NFkB inh: -20.8; KKLEB tox: 6.5; Peg3 promoter: 4.7; TROY signal inh: -5.9; HIF-2a inh: 10.2; TWEAK-Fn14 inh: 9.6

What do the screens show for `COc1cccc(-n2c(SCC(=O)N3CCc4ccccc43)nnc2-c2c[nH]c3ccccc23)c1`?
CF NFkB inh: 60.1*; KKLEB tox: -57.9*; Peg3 promoter: 100.8*; TROY signal inh: -7.6; HIF-2a inh: 3.9; TWEAK-Fn14 inh: -42.5

What do the screens show for `O=S(=O)(Nc1ccc(S(=O)(=O)N2CCCC2)cc1)c1ccc(F)cc1F`?
CF NFkB inh: -21.9; KKLEB tox: 9.5; Peg3 promoter: -33.7; TROY signal inh: -4.0; HIF-2a inh: 5.7; TWEAK-Fn14 inh: -39.9

Results for COc1ccc(-c2nc3ccccc3[nH]2)cc1 ?
CF NFkB inh: -9.6; KKLEB tox: -18.0; Peg3 promoter: -21.4; TROY signal inh: 36.4; HIF-2a inh: -40.1; TWEAK-Fn14 inh: 65.8*

How did CCS(=O)(=O)Nc1ccc(C2=NN(C(=S)Nc3ccccc3)C(c3ccco3)C2)cc1 (configuration not stated) do in these assays?
CF NFkB inh: -25.4; KKLEB tox: 14.3; Peg3 promoter: -59.8; TROY signal inh: -3.5; HIF-2a inh: -95.0; TWEAK-Fn14 inh: 0.2

How did CCC1CCCCN1S(=O)(=O)c1ccc2c(c1)CCN2C(=O)C1CCC1 (configuration not stated) do in these assays?
CF NFkB inh: 22.3; KKLEB tox: -21.0; Peg3 promoter: 22.5; TROY signal inh: 4.3; HIF-2a inh: 26.9; TWEAK-Fn14 inh: 6.7

Results for CCOC(=O)C1(C)NC(c2ccco2)C2C(=O)N(C)C(=O)C21 (configuration not stated) ?
CF NFkB inh: -11.9; KKLEB tox: 4.5; Peg3 promoter: 3.5; TROY signal inh: 4.3; HIF-2a inh: -2.5; TWEAK-Fn14 inh: -0.7

What do the screens show for `CCCCN(C)CC(O)Cn1cc(/C=C/C(=O)c2ccc(C)cc2)c2ccccc21` (configuration not stated)?
CF NFkB inh: 16.1; KKLEB tox: -8.3; Peg3 promoter: 100.2*; TROY signal inh: 12.4; HIF-2a inh: -51.6; TWEAK-Fn14 inh: 4.8

How did COc1cccc(-c2cnc3c(NC=O)cc(-c4ccc(O)c(OC)c4)cn23)c1 do in these assays?
CF NFkB inh: 25.5; KKLEB tox: -13.4; Peg3 promoter: 69.3*; TROY signal inh: 9.9; HIF-2a inh: -41.9; TWEAK-Fn14 inh: -5.1

What do the screens show for `Clc1cccc(Cc2c(C3CCCCC3)nc3ccc(Cl)cn23)c1`?
CF NFkB inh: 16.9; KKLEB tox: -18.2; Peg3 promoter: -2.5; TROY signal inh: 3.0; HIF-2a inh: -4.1; TWEAK-Fn14 inh: 6.7

How did Cc1nccc(-c2sc(-c3cccs3)nc2C)n1 do in these assays?
CF NFkB inh: -7.4; KKLEB tox: -7.0; Peg3 promoter: -164.3; TROY signal inh: 59.5*; HIF-2a inh: -194.7; TWEAK-Fn14 inh: -9.9

Results for Cc1ccc(CNC(=O)C(NS(=O)(=O)c2cccc3nsnc23)c2ccccc2)cc1 (configuration not stated) ?
CF NFkB inh: 2.4; KKLEB tox: 5.3; Peg3 promoter: 7.5; TROY signal inh: 11.1; HIF-2a inh: 12.2; TWEAK-Fn14 inh: 6.0

What do the screens show for `O=C(NC1CCCCCCC1)C1CCN(S(=O)(=O)N2CCC3(CC2)OCCO3)CC1`?
CF NFkB inh: 1.8; KKLEB tox: -4.5; Peg3 promoter: 11.3; TROY signal inh: 5.8; HIF-2a inh: 17.3; TWEAK-Fn14 inh: 15.5

What do the screens show for `COc1cc(OC)nc(Nc2nc(C(N)Cc3ccccc3)cs2)n1` (configuration not stated)?
CF NFkB inh: -8.2; KKLEB tox: -0.9; Peg3 promoter: 45.0; TROY signal inh: -2.8; HIF-2a inh: -5.8; TWEAK-Fn14 inh: -4.5

Results for CCC1=C2CC[C@H]3C(=O)N(CC(=O)OC)C(=O)[C@H]3[C@H]2[C@@]2(C)C(=NCC(=O)OC)OC(=O)N2C1=O ?
CF NFkB inh: -35.1; KKLEB tox: 8.5; Peg3 promoter: 11.9; TROY signal inh: 7.3; HIF-2a inh: 5.3; TWEAK-Fn14 inh: 2.7

Results for Cc1ccc(C(C(=O)NCc2ccccc2)N(Cc2ccco2)C(=O)c2snc(C(N)=O)c2N)o1 (configuration not stated) ?
CF NFkB inh: 22.1; KKLEB tox: -6.3; Peg3 promoter: 51.7*; TROY signal inh: -16.8; HIF-2a inh: 15.8; TWEAK-Fn14 inh: 11.8

How did CN(C)c1ccc(C(=O)Nc2nc3c(s2)CCCC3)cc1 do in these assays?
CF NFkB inh: 0.4; KKLEB tox: 0.2; Peg3 promoter: -80.9; TROY signal inh: 23.0; HIF-2a inh: -169.9; TWEAK-Fn14 inh: 72.4*

How did CCSc1ncc(Cl)c(C(=O)Nc2ccccc2OC)n1 do in these assays?
CF NFkB inh: -13.9; KKLEB tox: -3.2; Peg3 promoter: 14.9; TROY signal inh: 11.7; HIF-2a inh: 15.8; TWEAK-Fn14 inh: -8.6

Screens: PubChem BioAssay, Sanford-Burnham Center for Chemical Genomics
